Shown are actives, neighbours in structure and some others; about 1.7% of the full set was active somewhere.
GLP1R cytotox = qHTS of GLP-1 Receptor Inverse Agonists: Cytotox Screen. HEK293 cAMP-luciferase reporter cells, luminescence, 24 h. 410,000 tested, 0.13% active. Potency, µM (titrated, usually from 38.3 µM), for inactives: top-dose activity change, negative = inhibition, hits mostly inhibitors;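 note: loss of luciferase light is scored as toxicity; % is set by controls: 0 for no effect and ±100 for the full control effect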
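Luminescence readout: signal drop marks cytotoxicity. Plated cells grew 12 h at 37 °C, 5% CO2, received 23 nL compound for 24 h, then got luciferase reagent, read after 12 min at RT.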
PTHR1 ag = qHTS for PTHR1 Agonists: Primary Screen; Potency, µM (doses to about 115 µM), inactives show at the highest dose activation, actives largely listed as activators; 410,000 tested, 0.075% active; HEK293 GP2 PTHR1 cells, GloSensor cAMP luminescence, 1 h; AID 743266, 2014; note: nearly all actives have a fitted effect of over 55% in size
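HEK-293-derived GP2 cells expressing PTHR1 and a GloSensor cAMP reporter, 3,000/well, plated overnight, given luciferin plus IBMX (each 0.5 mM as added) for 1 h at 37 °C, then compound for 1 h at 37 °C. Luminescence was read after 15 min at room temperature.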
GLP1R inv ag = qHTS of GLP-1 Receptor Inverse Agonists (Inhibition Mode); HEK293 GLP-1R CRE-luciferase, luminescence, 24 h; GLP-1R form is constitutively active; 410,000 tested, 1.6% active; AID 624417, 2012; Glucagon-like peptide 1 receptor (Homo sapiens), P43220; Potency, µM (doses to about 38.3 µM), inactives show at the top dose activity change, negative = inhibition, actives largely listed as inhibitors; note: % is set by controls: 0 for no effect and ±100 for the full control effect; nearly all actives have a fitted effect of over 55% in size
Target sequence (P43220 whole entry, looked up): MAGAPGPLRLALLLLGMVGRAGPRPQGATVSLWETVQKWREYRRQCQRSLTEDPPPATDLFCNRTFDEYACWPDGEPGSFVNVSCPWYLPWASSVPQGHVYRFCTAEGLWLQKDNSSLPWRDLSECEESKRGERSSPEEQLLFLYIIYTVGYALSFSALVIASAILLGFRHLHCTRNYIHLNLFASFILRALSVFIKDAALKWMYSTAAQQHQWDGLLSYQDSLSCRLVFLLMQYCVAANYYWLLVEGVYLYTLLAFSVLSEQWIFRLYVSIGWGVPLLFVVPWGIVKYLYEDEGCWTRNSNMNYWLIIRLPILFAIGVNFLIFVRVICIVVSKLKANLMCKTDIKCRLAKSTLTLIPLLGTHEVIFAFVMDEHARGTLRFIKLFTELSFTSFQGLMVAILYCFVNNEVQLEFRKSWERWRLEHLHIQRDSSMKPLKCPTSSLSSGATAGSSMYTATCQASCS
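Seeding at 200 cells/uL, 12 h culture, 24 hr compound treatment, then luciferase reagent and a luminescence read; cells are HEK293 stably expressing a constitutively active GLP-1R plus cAMP-responsive luciferase.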
GLP1R ag = qHTS of GLP-1 Receptor Agonists; HEK293 GLP-1R CRE-luciferase, luminescence, 4-6 h; cells express a hypersensitive GLP-1R form; Potency, µM (highest dose often 45.6 µM), for the others: top-dose activation, hits mostly activators; 380,000 tested, 0.007% active; AID 624172, 2012; note: % of control where 0% means no effect
Numbers without * were called inactive; i = inactive; u = inconclusive; x = no result given; [ ] = dose if it differs, or a comment. Calls come from the whole dose curve; as a rule, active = well fitted curve in the direction sought with a large enough effect; inconclusive = small, poorly fitted or top-dose-only effect, or another doubt; inactive = no such curve, though single readings can be large; an effect the other way counts as inactive or inconclusive. Potency is the fitted concentration of half-maximal effect.

SMILES	GLP1R cytotox	PTHR1 ag	GLP1R inv ag	GLP1R ag
CCOc1ccc(-n2c(Cc3ccccc3)nnc2SCc2nc(-c3cccs3)no2)cc1	0.1%	-22.6%	u	x
Cc1ccc2nc(N3CCN(CCO)CC3)nc(-c3ccccc3)c2c1	67.8%	i	6.31µM*	21.3%
CCOc1ccc(NC(=O)Cn2c(=O)n(Cc3ccc4c(c3)OCO4)c(=O)c3ccc(C(=O)NC4CCCCC4)cc32)cc1	25.8%	-11.7%	15.2%	10.7%
CCn1cc(S(=O)(=O)c2cccc(Cl)c2)c(=O)c2cc(F)c(N3CCN(C)CC3)cc21	-26.4%	-18.1%	-5.9%	x
Cc1noc(C)c1CCC(=O)NC1CCCN(Cc2ccc(Cl)cc2)C1 (centres undefined)	-1.9%	-12.2%	-4.9%	-6.0%
O=C(CCN1C(=O)C2C3C=CC(C3)C2C1=O)N1CCN(c2ccccn2)CC1 (centres undefined)	20.4%	i	-6.9%	8.5%
Fc1ccccc1C1c2[nH]c3ccccc3c2CCN1Cc1ccoc1 (centres undefined)	3.8%	-7.7%	8.91µM*	8.8%
Cc1ccsc1/C=N/NC(=O)c1nnn(-c2nonc2N)c1CN(C)c1ccccc1	1.0%	-33.2%	11.2µM*	1.3%
CCCOC(C(=O)OC1CCN(C)CC1)(c1ccccc1)c1ccccc1	x	x	x	11.9%
CN1CCC(N(C)C(=O)c2sc3cc(F)ccc3c2Cl)CC1	5.9%	i	7.08µM*	2.9%
COc1ccc(CNCCC(c2ccc(OC)cc2)c2ccccc2OC)cc1 (centres undefined)	u	-0.4%	10µM*	5.5%
Cc1ccnc(NC(=O)c2ccc(S(=O)(=O)N3CCCCCC3)cc2)c1	7.3%	-22.1%	11.2µM*	7.2%
O=C(Cc1c[nH]c2ccccc12)N1CCN(S(=O)(=O)c2ccc(F)cc2)CC1	-6.4%	i	-15.4%	1.5%
CCCc1ccc2oc(C(=O)NCCN3CCCC(O)C3)c(C)c2c1 (centres undefined)	3.8%	i	10µM*	21.2%
O=C(Nc1cccc(Cl)c1)c1cnc2sc(N3CCCC3)nn2c1=O	-0.6%	-59.1%	-18.0%	x
Nc1c(-c2ccccc2)cnn1-c1cccc(Cl)c1	-1.1%	-36.8%	u	1.9%
COc1cccc(C(C(=O)NC2CCCC2)N2CCN(c3cc(C)ccc3C)CC2)c1OC (centres undefined)	-8.3%	i	8.91µM*	x
CNc1ccccc1C(C)(C)c1cc(-c2cccc(OC)c2)no1	-11.3%	-20.2%	7.08µM*	6.6%
Cc1ccc2ccc(C(Nc3ccccc3)c3ccc(Cl)cc3)c(O)c2n1 (centres undefined)	-8.2%	i	u	x
CC(C)OCCCNC(=O)c1cc2c(-c3ccc(Cl)cc3)nn(C)c2s1	1.1%	14.7%	2.8%	x
CC(C)OC(=O)c1ccc(NC(=O)c2cccc(-n3cnnn3)c2)cc1	-24.0%	-33.7%	7.08µM*	7.6%
O=C(CCc1ccc(S(=O)(=O)NC2CCCCC2)cc1)N(Cc1ccccc1)Cc1ccccc1	-0.7%	-5.6%[57.5 µM]	8.91µM*	-3.6%
Cc1cc2cc(CCNC(=O)C(C)C)c(=O)[nH]c2cc1C	3.9%	-8.9%[57.5 µM]	-1.9%	-7.2%
CCOC(=O)c1cnc2c(C)c(Cl)ccc2c1N1CCN(CC)CC1	18.7%	i	7.94µM*	14.1%
Cc1cc(=O)n(CC(=O)N2CCCCC2)c2c1c(C)nn2C	1.5%	i	8.9%	x
SMILES	GLP1R cytotox	PTHR1 ag	GLP1R inv ag	GLP1R ag
C[C@]12O[C@H](C[C@]1(O)CO)n1c3ccccc3c3c4c(c5c6ccccc6n2c5c31)CNC4=O	x	x	x	-11.3%
CC(C)(C)OC(=O)N1CCC(c2c(C(=O)NCC3CCN(C4CCCC4)C3)cnn2-c2cccc(Cl)c2)CC1 (centres undefined)	u	-13.6%	12.6µM*	3.5%
COc1ccc(CCNC(=O)c2cc3sccc3n2Cc2ccc(Cl)cc2)cc1OC	2.9%	-30.1%	u	x
Cc1c(C(=O)Nc2ccc(C(=O)O)cc2)nnn1-c1ccccc1	2.0%	-23.4%	1.78µM*	x
O=C(CSc1nnc(-c2ccc(Cl)cc2)n1Cc1ccco1)Nc1ccc2c(c1)OCCO2	-19.0%	i	u	7.2%
O=C(NCc1ccccc1F)C12CC3CC(CC(C3)C1)C2	7.4%	i	-16.0%	6.4%
Cc1ccn2c(NC3CCCCC3)c(-c3cccc(SC4CCCCC4)c3)nc2c1	-20.4%	-46.5%	u	4.3%
COc1cc(Cl)cc2c1Sc1ccccc1/C2=C/CCN(C)C	10.9%	-15.9%	u	5.2%
CCN1CCC(N(Cc2ccc3c(c2)OCO3)C(=O)Nc2cc(Cl)ccc2C(=O)OC)CC1	u	-66.0%	-17.7%	x
COc1cccc(C2=NN(S(C)(=O)=O)C(c3cn(-c4ccccc4)nc3-c3cccs3)C2)c1 (centres undefined)	-6.9%	-46.4%	-6.4%	2.9%
CCOc1ccc(CNC(=O)C2CCN(c3nc4ccccc4nc3C(F)(F)F)CC2)cc1OC	4.1%	i	18.1%	x
Cc1cc(NC2CCCCC2)nc(NCc2ccccc2)n1	u	-10.2%	10µM*	11.0%
COc1ccc(C(=O)c2cn(Cc3cccc(C)c3)c3cc4c(cc3c2=O)OCCO4)cc1OC	-1.2%	i	39.2%	x
O=C(OCC(=O)N(CCc1ccccc1)Cc1ccccc1)c1ccccc1O	16.1%	i	10µM*	-14.2%
Cc1ccc(C(=O)Nc2nc(C(C)(C)C)cs2)s1	15.7%	-16.3%[57.5 µM]	u	2.5%
O=C(Nc1c(-c2ccccc2)nc2ccccn12)c1cccc(F)c1	-7.3%	3.4%	10µM*	2.8%
O=C(/C=C/c1ccc2c(c1)OCO2)Nc1cccnc1	-15.0%	-43.2%	10µM*	-7.7%
CC(C)C(=O)Nc1cccc(COc2ccccc2CN(Cc2ccccc2)C(=O)OC(C)(C)C)c1	-2.8%	i	11.2µM*	4.7%
COc1cc(O)ccc1-c1nc2cc(C)ccn2c1Nc1ccccc1C	-27.0%	-7.3%	10µM*	x
CC(C)(C)NC(=O)CSc1ncnc2c1nnn2Cc1ccccc1Cl	-27.1%	-12.5%[57.5 µM]	3.98µM*	-11.3%
O=C(Nc1ccc(-c2cn3cccnc3n2)cc1)c1ccccc1F	-12.2%	i	12.3%	x
CN1CCc2c(n(CC(O)CNCc3ccccc3)c3ccccc23)C1=O (centres undefined)	-9.6%	-1.5%	u	-3.7%
O=C(CCc1ccc(S(=O)(=O)NC2CCCCC2)cc1)Nc1ccccc1	-2.8%	-12.2%	u	-4.4%
C=CCc1cc(Cl)ccc1OCCOCCN(C)C	0.8%	i	7.08µM*	-2.1%
COc1ccc(CCNC(=O)Cn2c(=O)c3cccn3c3ccccc32)cc1OC	-12.1%	i	17.0%	x
O=C(Nc1ccc(OCC(F)(F)C(F)F)c(C(F)(F)F)c1)c1ccc(Cl)cc1	-20.9%	-12.7%[57.5 µM]	3.55µM*	-9.4%
